Bioassay records deposited in PubChem by SRMLSC.
Sampled rows, rich in hits. Any-hit rate of the full collection: about 6.8%.
A340 absorber – compound light absorbance at 340 nm, profiling panel, artefact control, biochemical, MLSMR library, data from PS, PMK, MK assays; compound absorbance at 340 nm, fold over control; fold change at 10 µM; 65,000 tested, under 10 active; AID 708, 2007;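 active = at 10 µM dose, initial 340 nm absorbance at least 2 fold that of control wells; inactive = change under 2 fold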;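 note: initial absorbance extrapolated from kinetic A340 decline of NADH oxidation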
NADH enzymes – inhibitors of PK/LDH coupling enzymes, profiling panel, artefact control, biochemical, MLSMR library; AID 774, 2007; coupled PK/LDH NADH assays, four targets; 65,000 compounds, 0.02% hits; IC50, µM (series often up to 10 µM), inactives show at the highest dose inhibition;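 active = single-dose screening hits from any of four coupled enzyme assays that gave an IC50 when retested across doses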;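 note: the DPM-DC format reads NADH fluorescence rather than 340 nm absorbance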
Spn PMK inh – S. pneumoniae PMK inhibitors, primary screen, biochemical, mevalonate pathway, pilot trial included. phosphomevalonate kinase (Streptococcus pneumoniae D39). purified PMK, PK/LDH-coupled NADH absorbance 340 nm. inhibition, % at 10 µM. 65,000 compounds, 0.49% hits. AID 539, 2006;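 active = top-ranked compounds by inhibition in the single 10 µM screen, taking a fixed number of the strongest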;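 note: 0% = full reaction with DMSO carrier and 100% = background rate without enzyme reaction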
Spn MK inh – S. pneumoniae MK inhibitors, primary screen, biochemical, PK/LDH-coupled NADH absorbance; purified MK, PK/LDH-coupled NADH absorbance 340 nm; inhibition, % at 10 µM; 65,000 compounds, 0.48% hits;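 active = ranked among the strongest by inhibition in the single 10 µM screen, a fixed top-ranked set picked for dose follow-up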
Fluor 339 460 – intrinsic fluorescence of library compounds, ex339/em460 – biochemical, MLSMR library, data from DPM-DC assay, artefact control, profiling panel; compound autofluorescence, ex339/em460 nm, NADH buffer; active compounds read high; 1 = no-compound wells, NADH background; fluorescence fold increase at 10 µM; 65,000 compounds, 5.5% hits; AID 709, 2007;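 active = at 10 µM, mean starting fluorescence two-fold or more over control wells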;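 note: signal is the first read of a kinetic run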
Spn DPM-DC inh – S. pneumoniae DPM-DC inhibitors, primary screen, biochemical, PK/LDH-coupled NADH fluorescence; purified DPM-DC; diphosphomevalonate decarboxylase (Streptococcus pneumoniae D39); AID 556, 2006; 65,000 compounds, 0.49% hits; calls only at 10 µM;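 active = the 320 compounds with the highest percent inhibition in the single-dose primary screen, excluding strongly autofluorescent ones, cut at about 32% in these data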;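 note: kinetic rate of NADH fluorescence loss reporting ADP formed by the decarboxylase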
Starred values were filed as active, the others as inactive; i = inactive; · = no result shown; + = active, no number.

SMILES	A340 absorber	NADH enzymes	Spn PMK inh	Spn MK inh	Fluor 339 460	Spn DPM-DC inh
COc1cccc(C2=CC(c3ccccc3)n3ncnc3N2)c1 (centres undefined)	1.1	6%	10	1	1.6	i
CC1(C)Cc2ccccc2-c2nc(NCCO)n(-c3ccccc3)c(=O)c21	1.1	6%	5	7	2.2*	·
Cc1c(C#N)sc2nc(-c3ccccc3)nc(N3CCCC3)c12	1.1	2%	0	3	2.5*	·
N#CC(C(=O)c1ccco1)c1ccccn1 (centres undefined)	1.1	11%	0	0	1	i
Cc1ccc(CCNC(=O)C2CCCN(c3nc4ccccc4o3)C2)cc1 (centres undefined)	0.96	7%	15	5	1.1	i
Cc1cccc(C)c1-n1nnnc1S(=O)(=O)Cc1ccccc1Cl	1	2%	0	7	1.1	i
COc1cc(OC)c(C2C3=C(CCCC3=O)Nc3nc4ccccc4n32)cc1OC (centres undefined)	1.1	7%	12	8	1.1	i
O=C(c1oc(=O)c2ccccc2c1-c1ccccc1)N1CCN(C2CCCCC2)CC1	1.1	1%	0	2	1.1	i
O=C(CCCCCN1C(=O)c2ccccc2C1=O)NCc1ccccn1	1	7%	21	0	1.1	i
CCn1c(=O)c2cc(C(=O)Nc3cc(C)on3)sc2c2ccccc21	1.1	4%	2	5	2.2*	·
COc1ccc2cc(C(=O)NC3CCCCC3)c(=O)oc2c1	1.1	7%	3	10	3.5*	·
Cc1oc2cc(O)cc(C)c2c(=O)c1-c1cnn(-c2ccccc2)c1	1	2%	7	0	1.2	i
CCC(CC)C(=O)Nc1nnc(-c2cccs2)s1	1	13%	17	0	2.6*	i
CS(=O)(=O)N1CCCC(C(=O)NCCCN2CCOCC2)C1 (centres undefined)	0.99	6%	19	0	1.1	i
CC(=O)NC1N=C(C)N(c2ccccc2)C1=O (centres undefined)	1.1	9%	28*	0	1.1	i
c1cncc(-c2nnc(-c3cccs3)o2)c1	1	6%	8	11	2.3*	i
CCCCC(=O)Nc1nn(CCC)c2nc3ccccc3cc12	0.99	3%	4	5	1.4	i
Cc1cc(N2CCCN(C)CC2)nc2cc(Cl)ccc12	1.1	1%	1	0	1.6	i
CCN1CCCC1Cn1cnc2c([nH]c3cccc(Cl)c32)c1=O (centres undefined)	1	6%	4	9	2.2*	i
CC(=O)N1CCN(S(=O)(=O)c2ccc(S(=O)(=O)NCC(C)C)cc2)CC1	0.96	2%	1	11	1	i
CCOC(=O)N1CCC(NC(=O)c2ccc3c(c2)N(C)CCS3)CC1	1	3%	9	0	3.4*	·
CCOC(=O)CC(=O)CSc1nc2c(c(C)c1C#N)CCC2	1	9%	16	0	2.7*	i
Cc1ccc(S(=O)(=O)CCc2nc3ccccc3n2CCC#N)cc1	1	3%	0	2	1.1	i
CCN(CC)CCCN(Cc1cc2cc(OC)ccc2[nH]c1=O)C(=O)Nc1ccccc1	0.99	7%	16	2	1.8	i
CCCCNC(=O)c1ccc(NC(=O)C2CCCO2)cc1 (centres undefined)	1.1	4%	0	12	1.1	i
COC(=O)c1ccc(Nc2cc(C)nc(-c3ccccc3O)n2)cc1	1.1	79%	92	81*	1.8	+
COc1cccc(NC(=O)CCSc2nnc3scc(-c4ccccc4)n23)c1	1	4%	13	0	1.1	i
